Bioassay records from PubChem.
An excerpt weighted towards active compounds, which were near 0.9% of everything screened.
RXFP1 antag = antagonists of human relaxin receptor RXFP1; Q9HBX9; activity change, negative = inhibition, % at 57.5 µM; hit rate 0.59% among 350,000; HEK293-RXFP1, relaxin-stimulated cAMP HTRF, 30 min; hits give low values;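 active = activity change of -60% or lower, but not beyond a set lower limit; inconclusive = change between -60% and -40%, or beyond the set limit; inactive = change above -40%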; also: % is scaled to controls: 0 for no effect and ±100 for the full control effect
Target sequence (Q9HBX9 whole entry, looked up): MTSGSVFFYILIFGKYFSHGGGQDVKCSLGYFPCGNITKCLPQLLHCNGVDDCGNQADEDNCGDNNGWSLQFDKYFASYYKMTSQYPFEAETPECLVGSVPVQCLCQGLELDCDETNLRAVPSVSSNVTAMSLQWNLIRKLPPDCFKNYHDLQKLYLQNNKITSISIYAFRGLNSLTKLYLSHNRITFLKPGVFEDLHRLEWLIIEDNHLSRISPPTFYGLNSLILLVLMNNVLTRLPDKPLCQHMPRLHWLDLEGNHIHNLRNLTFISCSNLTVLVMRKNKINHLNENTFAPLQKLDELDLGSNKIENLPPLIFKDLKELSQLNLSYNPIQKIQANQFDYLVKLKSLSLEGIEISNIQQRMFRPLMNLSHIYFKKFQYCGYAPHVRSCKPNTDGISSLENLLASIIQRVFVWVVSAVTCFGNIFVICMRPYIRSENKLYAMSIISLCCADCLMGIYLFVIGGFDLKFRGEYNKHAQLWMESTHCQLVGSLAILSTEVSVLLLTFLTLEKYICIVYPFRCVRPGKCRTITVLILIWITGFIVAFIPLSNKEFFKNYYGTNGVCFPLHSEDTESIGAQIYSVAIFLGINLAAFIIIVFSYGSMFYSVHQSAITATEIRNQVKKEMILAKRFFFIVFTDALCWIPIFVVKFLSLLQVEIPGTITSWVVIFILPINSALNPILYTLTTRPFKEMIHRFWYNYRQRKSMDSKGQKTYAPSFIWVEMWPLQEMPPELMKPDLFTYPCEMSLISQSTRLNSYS
gsp ag = agonists of gsp mutant (McCune-Albright syndrome) | gsp mutant cells, cAMP HTRF, 30 min | Potency, µM (series often up to 76.9 µM), for inactives: top-dose activation (cAMP increase), most hits filed as activators | hit rate 0.13% among 340,000; active = well fitted activation curve with a large enough effect; inconclusive = small, poorly fitted or top-dose-only effect, or another doubt; inactive = no such curve, though single readings can be large or run the other way; cell line not stated here;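 also: phosphodiesterase inhibitor Ro 20-1724 added with compounds to block cAMP breakdown; potency is read from the fitted curve at half-maximal effect; nearly all actives have a fitted effect of over 60% in size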
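Cells stably selected in G418 were plated at 2000/well, grown 16-24 hr, then given compounds in DMSO with the PDE inhibitor […] (300 uM solution added) for 30 min at 37C; cAMP was read by HTRF.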
RXFP1 ag = RXFP1 (human) receptor agonism. AID 2676. Q9HBX9. HEK293T-RXFP1 cAMP TR-FRET, 30 min; response scale: percent of porcine relaxin response, buffer zero. hit rate 0.3% among 370,000. Potency, µM (top dose mostly 57.5 µM), inactives show top-dose activation, most hits filed as activators; active = well fitted activation curve with a large enough effect; inconclusive = small, poorly fitted or top-dose-only effect; also: potency is read from the fitted curve at half-maximal effect; % is scaled to controls: 0 for no effect and ±100 for the full control effect; nearly all actives have a fitted effect of over 60% in size
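cAMP rise read by TR-FRET after 30 min, 37C compound exposure (up to 58 uM) in RXFP1-transfected HEK293 cells with Ro 20174 present. EC50 from Hill-equation fits, with 29 nM porcine relaxin as 100% and buffer as basal.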
gsp antag = antagonizes gsp, the McCune-Albright syndrome mutation. Potency, µM (titrated, usually from 76.9 µM), for the others: at the top dose activity change, negative = inhibition, actives largely listed as inhibitors. gsp-mutant cells, cAMP HTRF, 30 min. hit rate 0.4% among 340,000; calls by dose curve; cell line not stated here;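 also: intracellular cAMP measured with PDE inhibitor Ro 20-1724 present during compound exposure; potency is read from the fitted curve at half-maximal effect; % is scaled to controls: 0 for no effect and ±100 for the full control effect; nearly all actives have a fitted effect of over 65% in size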
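Measurement of cellular cAMP by homogeneous time-resolved fluorescence following a 30 min compound exposure at 37C. The PDE inhibitor […] was present throughout; the assay buffer was DPBS with 0.05% BSA and 0.005% Tween 20.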
An asterisk follows results filed as active; ? = inconclusive; / = no result given; ! = not confirmed by another sample; [ ] = another dose, or the depositor's remark.

SMILES	RXFP1 antag	gsp ag	RXFP1 ag	gsp antag
O[C@@H](COc1cccc2ncccc12)CN1CCN(C2c3ccccc3[C@@H]3[C@H](c4ccccc42)C3(F)F)CC1 (some centres not stated)	-32.7	/	/	/
CN(C(=O)CSc1ncnc2sc3c(c12)CCCC3)C1CCS(=O)(=O)C1 (configuration not stated)	11.9	11.2µM*	/	-4.3%
Cc1ccc(C)c(OCCC(=O)OCC(=O)NCCNC(=O)COC(=O)CCOc2cc(C)ccc2C)c1	-62.0*	-11.7%[15.4 µM]	1.7%	-8.6%
CC(C)(C)c1ccc(C(=O)Nc2ccc3nc(SCC(=O)N4CCCC4)sc3c2)cc1	-100.5*	/	4.1%	/
COc1cc(OC)c(Nc2ncnc3onc(-c4cccc(Cl)c4)c23)cc1Cl	/	/	-0.5%	/
CCN(CC)S(=O)(=O)c1ccc(C(=O)Nc2ccc(Cc3ccncc3)cc2)cc1	-19.9	34.6%	-0.1%	50.1µM*
Cc1nn(C)c2c1c(C(F)(F)F)cc(=O)n2C(C)C(=O)NCCc1ccccc1 (configuration not stated)	-13.3	/	-1.4%	/
COc1ccc(S(=O)(=O)Nc2cccc(-c3ccc(N4CCCCCC4)nn3)c2)cc1OC	-7.5	-3.5%	-3.1%	25.1µM*
CCOC(=O)c1c(-c2ccccc2)oc2ccc(OCC(O)CNCCN(C)C)cc12 (configuration not stated)	-100.3*	8.2%[15.4 µM]	-0.1%	13.4%
COc1ccc(NC(=O)/C=C/c2ccc(S(=O)(=O)N3CCOCC3)cc2)cc1	-1.6	9.4%	1.1%	6.9%
O=c1n(Cc2ccc(Cl)cc2)nc2n1-c1ccccc1OC2	/	/	1.9%	/
CCC(=O)N1CCc2cc(S(=O)(=O)NCCC(=O)Nc3ccc(CC)cc3)ccc21	-7.7	/	-0.7%	/
Cc1noc(NS(=O)(=O)c2ccc(NC(=O)c3ccc(N4C(=O)c5ccccc5C4=O)cc3)cc2)c1C	-32.6	-1.7%[15.4 µM]	4.9%	3.2%
CCCCS(=O)(=O)c1oc(-c2cccs2)nc1S(=O)(=O)c1ccc(F)cc1	-76.3*	/	0.7%	/
O=Cc1cc(N=Nc2cccc(C(=O)O)c2)ccc1O	-12.9	1.4%	0.7%	-3.4%
CCOc1ccccc1CNC(=O)c1ccc2nc(CCc3ccccc3)oc2c1	-11.7	/	-0.1%	/
COC(=O)CSc1nc2sccc2c(=O)n1-c1ccccc1	-3.7	-3.2%[15.4 µM]	2.3%	6.3%
Cc1cccc(-c2noc(CSc3nc(-c4ccc(F)cc4)cc(=O)[nH]3)n2)c1	-10.2	/	24.0%	/
CCOC(=O)/C(=N\Nc1cc(Cl)ccc1Cl)N1CC(C)OC(C)C1 (configuration not stated)	-11.2	?	0.1%	1.6%
CCCCNc1c(-c2cccc(-c3ccc(OC)cc3)c2)nc2ccc(C)cn12	/	/	17.0%	?
Cc1ccc(Nc2cc(C)nc3ccc(C)cc23)cc1	-81.6*	1.2%	0.9%	5.3%
CC(=O)OCC(=O)Nc1cc(C#N)cc(NC(=O)COC(C)=O)c1Cl	21.2	/	/	/
COc1ccc(OC)c(NC(=O)c2cc3oc4ccccc4c3cc2O)c1	-10.0	31.6µM*	29.0%	?
CCOc1ccc(Nc2cc(C)nc3ccc(C)cc23)cc1	-31.0	-14.6%[15.4 µM]	/	?
Cc1cc(C)c(O)c(-c2n[nH]c3c2C(c2cccc(O)c2)N(Cc2ccco2)C3=O)c1 (configuration not stated)	-80.5*	-19.4%	-1.8%	-19.5%
SMILES	RXFP1 antag	gsp ag	RXFP1 ag	gsp antag
CCc1ccc(-n2nc(C)c3c(C(=O)N4CCN(c5cccc(Cl)c5)CC4)cc(C)nc32)cc1	-4.1	/	1.1%	/
COc1cc(CN2CCc3nc(N4CCN(c5ccccn5)CC4)ncc3C2)cc(OC)c1OC	-78.6*	/	5.3%	/
Cc1nc(-n2nc(C)c(Cc3ccccc3Cl)c2C)sc1C(=O)N1CCC(C)CC1	-7.1	/	0.1%	/
CCOC(=O)C(=O)CCc1ccccc1	-5.8	/	/	/
Cc1ccc2nc(SCC(=O)Nc3ccc(Cl)cc3)nc(=O)n2c1	5.1	25.1%[15.4 µM]	17.6%	10.2%
Nc1nonc1-n1nnc(C(=O)N/N=C/c2ccc3c(c2)OCO3)c1-c1ccccc1	-12.6	-4.6%[15.4 µM]	3.0%	35.5µM*
COc1ccc(C(=O)/C=C/C(=O)N(CC(=O)NC2CCCCC2)Cc2ccccc2)c(O)c1	-64.2*	-5.5%	-1.4%	-2.2%
Fc1ccc(CN2CCc3nc(N4CCN(c5ccccc5F)CC4)ncc3C2)c(F)c1	-5.9	/	-4.1%	/
CCCOc1ccc(/C=N/NC(=O)c2nnn(-c3nonc3N)c2-c2cccs2)cc1OC	-15.9	-21.6%	1.6%	31.6µM*
COc1ccc(N(C)C(=O)c2ccc3c(Cl)c4c(nc3c2)CCCC4)c(OC)c1	-96.3*	-19.5%	1.5%	?
